In PubChem BioAssay AID1159580 (chemical genetic matrix, 2015):
Where “and” joins values, the source holds several entries; their conditions need not be identical. Identical values can stand only once. Out of some 5,500 compounds screened, about 2,000 (36%) were called active. Inconclusive results (about 18%) are left out. Rule as the data show it: active = normalized growth mostly below about 0.91 (no sharp cut-off); inconclusive = no clear call, values can overlap the other calls; inactive = mostly above about 0.92. The list shows a part of the results.

Test: chemical genetic growth profiling, strain panel (AID 1159580);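 also: tested at 20 µM; growth read once vehicle control cultures reached saturation at 30 °C; 1 = growth at the plate median or of vehicle wells; lower values mean less growth of the strain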
Settings: S. cerevisiae deletion strains, growth OD

Measured: normalized growth

CC(=O)O[C@H]1CC[C@@]2(C)C(=CCC3C2CC[C@@]2(C)C3CC[C@@H]2C(C)CCCC(C)C)C1 (stereo partly drawn)
inactive: locus YAL021C, strain ccr4, hits give low values 1 | locus YAL026C, strain drs2, hits give low values 1 | locus YAL030W, strain snc1, hits give low values 0.985 | locus YBL061C, strain skt5, hits give low values 0.994 | locus YBR009C, strain hhf1, hits give low values 0.994 | locus YBR021W, strain FUR4, hits give low values 0.996 | locus YBR023C, strain chs3, hits give low values 0.998 | locus YBR171W, strain sec66, hits give low values 0.976 | locus YBR229C, strain ROT2, hits give low values 1.01 | locus YBR231C, strain swc5, hits give low values 0.988 | locus YBR279W, strain paf1, hits give low values 0.997 | locus YCL011C, strain gbp2, hits give low values 0.992 | locus YCL016C, strain dcc1, hits give low values 1.01 | locus YCL029C, strain bik1, hits give low values 1.02 | locus YCL061C, strain MRC1, hits give low values 0.988 | locus YCL069W, strain vba3, hits give low values 0.998 | locus YCR088W, strain abp1, hits give low values 0.988 | locus YDL005C, strain med2, hits give low values 0.981 | locus YDL035C, strain GPR1, hits give low values 1.03 | locus YDL040C, strain nat1, hits give low values 0.975 | locus YDL074C, strain BRE1, hits give low values 1.04 | locus YDL101C, strain DUN1, hits give low values 1.01 | locus YDL134C, strain PPH21, hits give low values 1.02 | locus YDL185W, strain tfp1, hits give low values 1.03 | locus YDL192W, strain arf1, hits give low values 1.05 | locus YDR001C, strain nth1, hits give low values 0.993 | locus YDR069C, strain doa4, hits give low values 0.987 | locus YDR101C, strain arx1, hits give low values 1.02 | locus YDR137W, strain rgp1, hits give low values 1.01 | locus YDR159W, strain sac3, hits give low values 0.993 | locus YDR162C, strain NBP2, hits give low values 1.02 | locus YDR195W, strain ref2 0.943 | locus YDR297W, strain sur2, hits give low values 0.99 | locus YDR318W, strain mcm21, hits give low values 1.03 | locus YDR334W, strain swr1, hits give low values 0.988 | locus YDR335W, strain msn5, hits give low values 1 | locus YDR388W, hits give low values 1.03 | locus YDR392W, strain spt3, hits give low values 0.958 | locus YDR502C, strain sam2, hits give low values 1.02 | locus YEL003W, strain gim4, hits give low values 0.988 | locus YEL037C, strain rad23, hits give low values 0.996 | locus YEL061C, strain CIN8 (second series), hits give low values 0.992 | locus YEL061C, strain CIN8, hits give low values 1.01 | locus YER015W, strain faa2, hits give low values 0.995 | locus YER016W, strain bim1, hits give low values 0.994 | locus YER110C, hits give low values 1.03 | locus YER111C, strain swi4, hits give low values 0.979 | locus YER155C, strain BEM2 (second series), hits give low values 0.97 | locus YER155C, strain BEM2, hits give low values 0.992 | locus YER167W, strain BCK2, hits give low values 1.02 | locus YFR010W, strain ubp6, hits give low values 0.986 | locus YGL078C, strain dbp3, hits give low values 1.02 | locus YGL086W, strain mad1, hits give low values 1.01 | locus YGL167C, strain pmr1, hits give low values 0.989 | locus YGL173C, strain kem1, hits give low values 0.99 | locus YGL227W, strain vid30, hits give low values 0.978 | locus YGL240W, strain doc1, hits give low values 0.969 | locus YGL248W, strain PDE1, hits give low values 1.02 | locus YGL253W, strain hxk2, hits give low values 0.995 | locus YGR078C, strain PAC10, hits give low values 1.03 | locus YGR135W, strain pre9, hits give low values 1.02 | locus YGR252W, strain gcn5, hits give low values 1.03 | locus YHR013C, strain ard1, hits give low values 0.997 | locus YHR027C, strain rpn1, hits give low values 0.997 | locus YHR030C, strain SLT2, hits give low values 1.01 and 0.967 | locus YHR079C, strain IRE1 (second series), hits give low values 1.02 | locus YHR079C, strain IRE1, hits give low values 0.974 | locus YHR094C, strain hxt1, hits give low values 1.01 | locus YHR129C, strain ARP1, hits give low values 1.02 | locus YHR142W, strain chs7, hits give low values 1.01 | locus YHR200W, strain rpn10, hits give low values 1.03 | locus YIL066C, strain RNR3, hits give low values 1.04 | locus YIL073C, strain SPO22, hits give low values 1.1 | locus YIL125W, strain kgd1, hits give low values 1.01 | locus YIR030C, strain dcg1, hits give low values 1.02 | locus YJL092W, strain hpr5, hits give low values 0.998 | locus YJL095W, strain BCK1 (second series), hits give low values 1.01 | locus YJL095W, strain BCK1, hits give low values 1.03 and 0.973 | locus YJL115W, strain asf1, hits give low values 1 | locus YJL129C, strain trk1, hits give low values 0.998 | locus YJL134W, strain LCB3, hits give low values 1.01 | locus YJL154C, strain vps35, hits give low values 1 | locus YJL164C, strain tpk1, hits give low values 1.01 | locus YJL166W, strain qcr8, hits give low values 0.993 | locus YJL168C, strain set2, hits give low values 1.02 | locus YJL187C, strain SWE1 (second series), hits give low values 1.02 | locus YJL187C, strain SWE1, hits give low values 0.997 | locus YJR043C, strain POL32, hits give low values 1.03
